Screening data (PubChem)
The list is not random: actives were taken first. Their share in the collection is about 4.6%.
D1 potentiator: enhances dopamine response at the human D1 receptor | actives 0.036% (n = 360,000) | HEK293 TREx D1 cells, calcium flux, dopamine EC20 potentiation | P21728 | potentiation, % at 10 µM; in the data active = potentiation above about 30%; note: 0% is about no effect
D1 ag: activates the human D1 dopamine receptor; P21728; HEK293 T-REx D1 cells, calcium flux, agonist mode; activation, % at 2 µM; actives 1% (n = 360,000); note: 0% is about no effect
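Agonism was scored from calcium flux recorded over 180 s (1 read/s) after pintool compound addition, following a 10-cycle baseline. Cells were inducible force-coupled HEK293 TREx D1, plated overnight at 30 C and loaded with no-wash calcium dye.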
D1 antagonist: blocks dopamine activation of the human D1 receptor; P21728; HEK293 TREx D1 cells, calcium flux, dopamine EC80; hits give low values; activity change, negative = inhibition, % at 10 µM; actives 3.2% (n = 360,000); AID 504652; in the data active = activity change below about -30%; note: % is set by controls: 0 for no effect and ±100 for the full control effect
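Allosteric or orthosteric antagonism assessed as attenuation of the calcium response to EC80 dopamine, added 180 s after compound, in induced HEK293 Trex D1 cells loaded with no-wash calcium dye.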
TRHR enhancer: allosterically enhances the human TRH receptor | P34981 | TRHR cells, fluo-8 calcium fluorescence, EC20 TRH enhancement | enhancement, % at 2 µM | actives 0.66% (n = 360,000) | AID 493056; in the data active = enhancement above about 30%; note: 0% is about no effect
Target sequence (P34981 whole entry, looked up): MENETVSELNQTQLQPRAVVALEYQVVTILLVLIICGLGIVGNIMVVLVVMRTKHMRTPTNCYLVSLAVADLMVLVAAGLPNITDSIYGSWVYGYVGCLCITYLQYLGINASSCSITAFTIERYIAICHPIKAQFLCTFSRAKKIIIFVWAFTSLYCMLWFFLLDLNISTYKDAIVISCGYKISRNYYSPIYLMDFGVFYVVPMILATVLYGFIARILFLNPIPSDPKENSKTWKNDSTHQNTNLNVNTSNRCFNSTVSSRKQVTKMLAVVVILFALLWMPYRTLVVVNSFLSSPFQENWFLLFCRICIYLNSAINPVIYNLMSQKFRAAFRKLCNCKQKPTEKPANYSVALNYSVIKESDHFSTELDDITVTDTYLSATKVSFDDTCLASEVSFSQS
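TRHR-expressing cells loaded with fluo-8 calcium dye were read kinetically (ex 480/em 530) during compound addition, then stimulated with an EC20 of TRH (10 nM final). Enhancement of the Gq-mediated intracellular calcium response was scored.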
TRHR agonist: agonists of human TRH receptor; P34981; TRHR cells, calcium flux fluo-8, FDSS agonist mode; activation, % at 2 µM; actives 0.18% (n = 360,000); AID 493084; note: 0% is about no effect
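Read-out: compound-evoked intracellular calcium rise in TRHR cells, fluo-8 dye, kinetic FDSS fluorescence at 1 s/cycle following a 10-cycle baseline. Cells cultured overnight before dye loading (30 min–1.5 h, RT).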
* marks the source's active call; other numbers are inactive results; . = not tested or not shown; ! = not active in a repeat. Cut-off read from the data, not from the text of the source, unless noted: active = activation above about 30%; inactive = the rest.

SMILES	D1 potentiator	D1 ag	D1 antagonist	TRHR enhancer	TRHR agonist
Cc1c(C(=O)NCc2ccc(Cl)cc2)sc2nc3n(c(=O)c12)CCCC3	1.8	3.3	3.5	18.6	0.9
Cc1nc(SCCOc2ccc(F)cc2)c2ccccc2n1	-11.1	33.6*	3.2	2.4	0.3
O=C(c1ccccc1)N1c2ncnn2C2(CCCCC2)[C@@H]2CCCC[C@@H]21	2.5	2.3	-11.1	-3.3	-0.9
COc1ccc(NC(=O)c2ccc(-n3cccn3)c([N+](=O)[O-])c2)cc1	-4.8	6.4	-4.4	-2.1	-0.6
COc1cccc(NS(=O)(=O)c2c(C)nc3sccn3c2=O)c1	0.1	7.8	-42.6*	-3.1	0.3
CC(C)(O)C#Cc1ccc(C(=O)N2CCN(c3ccccc3)CC2)cc1	-0.6	2.6	-25.4	34.3*	0.6
CCOC(=O)Cn1c(S(=O)(=O)Cc2cccc(F)c2)nc(-c2ccccc2)c1-c1ccccc1	-5.0	16.5	-38.3*	1.5	-0.4
O=C(Cc1nnc(-c2cc3ccccc3[nH]2)s1)Nc1cc(C(F)(F)F)ccc1Cl	0.8	2.6	-34.3*!	16.0	0.6
CC(=O)N1CCc2cc(Br)cc(S(=O)(=O)NCCc3cccc(C)c3)c21	1.6	1.7	0.3	-9.3	-0.6
COc1ccccc1CN(C)C(=O)c1ccc(COc2ccccc2)cc1	-4.3	10.9	-4.3	-11.6	-1.5
CCCCc1c(C)nc(Nc2ccc(OC)cc2)[nH]c1=O	-0.9	1.0	-37.0*	7.4	0.3
COc1ccc(Cn2c(-c3ccc(OC)cc3)nc3c(c(=O)c4ccccc4n3C)c2=O)cc1	5.5	15.0	3.4	-3.0	1.4
CC(=O)c1cc2c(cc1NS(=O)(=O)c1ccccc1Br)OCO2	-8.8	0.1	17.8	-2.6	-0.6
O=C(CN1C(=O)CSc2ccc(C(F)(F)F)cc21)Nc1ccccc1	-2.8	30.1*	-5.1	-3.1	3.0
CNc1ccc(C(=O)OCC(=O)Nc2ccnn2C(C)C)cc1[N+](=O)[O-]	-6.2	3.5	-42.1*	-2.8	0.1
COc1ccccc1CNc1ncnc2c1c(-c1ccccc1)cn2-c1cccc(C)c1	-1.6	4.5	-3.2	1.7	0.8
O=C(NCc1ccccc1)NC1CC2CCC(C1)N2Cc1ccco1 (stereo unspecified)	-4.6	5.6	-5.5	-0.8	1.2
O=C(c1ccccc1)c1ccc(Sc2ccc([N+](=O)[O-])cc2)cc1	-2.2	15.7	-31.0*	-1.3	-1.4
COc1ccc(NCc2nnc(SCC(=O)Nc3nc(-c4ccccc4)cs3)n2-c2ccccc2)cc1	-2.6	0.3	-59.9*	3.2	1.0
CC1=CC(C)(C)Nc2ccc(OS(=O)(=O)c3ccc(C)cc3)cc21	2.9	9.4	3.7	-9.3	0.5
Cc1nn(-c2ccccc2)c(-n2cccc2)c1C(=O)NCCc1ccc(Cl)cc1	0.3	67.6*	-29.5	4.3	-1.0
CCOP(=O)(OCC)C(NC(=O)Nc1ccccc1)C(N)=O (stereo unspecified)	0.4	3.5	-32.1*	-3.1	0.0
Cc1c(-c2ccccc2)n(-c2ccc(Cl)cc2)c2nc3c(c(=O)n(C)c(=O)n3C)n12	-1.2	6.4	-5.6	5.9	0.8
CSCCC(NS(=O)(=O)c1ccc2c(c1)oc(=O)n2C)C(=O)NCc1ccc(Cl)cc1 (stereo unspecified)	-6.3	-0.2	-3.9	-11.5	-0.3
CC(=O)c1cccc(CN2CCCC(C(=O)c3ccc4c(c3)OCO4)C2)c1 (stereo unspecified)	-3.5	7.4	-13.5	-4.0	-0.9
SMILES	D1 potentiator	D1 ag	D1 antagonist	TRHR enhancer	TRHR agonist
C=CCN(CC=C)C(=O)c1ccc(OC2CCN(C(C)=O)CC2)c(OC)c1	3.0	4.4	-42.0*	3.5	0.2
Cc1ccc(N2CC(NC(=O)Cc3cccs3)CC2=O)cc1C (stereo unspecified)	-1.9	-4.1	.	-0.6	-0.2
CCOC(=O)c1c(S(=O)(=O)N2CCCC(C(=O)Nc3cccc(Cl)c3)C2)c(C)n(C)c1C (stereo unspecified)	-4.2	0.7	-5.7	-2.6	-0.6
CC(C)(C)OC(=O)N1CCCN(C(=O)Nc2ccc(C(F)(F)F)cc2)CC1	-4.0	3.5	-31.2*	-8.6	-0.8
CC(C)(C)[C@@H]1C=C(C(N)=O)O[C@H](OCc2ccc(CO)cc2)C1	-0.6	3.8	12.9	3.0	0.3
CCc1nn2c(=O)cc(COC(=O)c3cccc(NC(=O)COc4ccccc4)c3)nc2s1	0.1	-1.5	-8.2	7.0	0.2
COc1cc(-c2nnn(CC(=O)Nc3ccc(OC(F)(F)F)cc3)n2)cc(OC)c1OC	-3.4	1.5	-32.0*	-27.3	2.6
O=C(Nc1ccc(Cl)cc1)c1ccc2nsnc2c1	-14.9	19.6	-46.9*	-7.6	-0.3
Cc1ccc(CN(C(=O)COc2ccccc2[N+](=O)[O-])c2ccccn2)cc1	-0.7	-0.8	-8.5	-4.1	-0.6
Cc1ccc(C(=O)CSc2nc3cccnc3n2C)cc1	-7.5	7.3	-37.0*	-2.9	-1.9
O=C(COc1ccc(Cl)cc1)OCc1cc(=O)n2nc(C3CC3)sc2n1	-7.8	5.6	-9.4	4.9	0.0
O=C(CSc1nccn1Cc1ccc(Cl)cc1)Nc1ccc2c(c1)OCCO2	1.1	1.2	-30.9*	-1.8	-0.4
CCOC(=O)C1CCCN(C(=O)c2nn(-c3ccc(C)cc3)c(=O)c3c2c2ccccc2n3C)C1 (stereo unspecified)	0.3	-0.7	-10.5	-0.5	-0.9
N#Cc1ccc(NC(=O)Nc2cccc(C#N)c2)cc1	-13.2	32.2*	-63.1*	3.6	3.0
Cc1ccccc1CNS(=O)(=O)c1ccc2c(c1)OCCO2	-9.6	20.4	-32.4*	11.2	-0.4
CC(C)c1ccc(N2C(=O)/C(=C/N(C)C)SC2=S)cc1	3.9	98.7*	3.5	14.2	47.1*
CCOc1cc(C2NC(=O)c3c(sc4c3CCN(C)C4)N2)ccc1OC(=O)c1ccccc1Cl (stereo unspecified)	-0.8	35.3*	-14.2	-1.2	-1.5
COc1ccc(CNC(=O)Cn2c(SCC(=O)N(C)c3ccccc3)nc3ccccc32)cc1	2.4	7.6	-6.3	-8.1	0.3
Cc1ccc(NC(=O)CCNC(=O)c2ccc(Br)cc2)cc1S(=O)(=O)N1CCOCC1	-4.8	1.8	16.6	14.7	0.0
Cc1cc(C)n(S(=O)(=O)c2ccccc2[N+](=O)[O-])n1	1.6	5.1	-55.7*	1.9	-0.4
CC(C)NC(=S)Nc1ccc(Oc2ccccc2)cc1	-10.2	30.1*	-28.7	3.7	-0.2
C/C(=N\Nc1ccc([N+](=O)[O-])cc1)c1ccc(C#N)cc1	-1.2	4.1	-6.1	-7.5	0.6
Cc1nnc(SCc2ccc(F)cc2)s1	6.5	1.4	7.9	1.6	-0.2
CC(C)c1ccc(N2C(=O)N(Cc3ccccc3Cl)c3ccccc3S2(=O)=O)cc1	-2.9	3.9	-3.4	-1.6	0.2
COc1ccc(NC(=O)CSc2nnc(-c3ccc(OC)cc3)s2)cc1	-3.1	0.8	11.6	1.8	-0.5
